# Laboratory results published in the supplement of paper PMC10338343.
# ± gives the standard deviation.
# Tested on: MILI (PIWIL2) piRISC loaded with L1MC piRNA (26 nt)
# Experiment: pre-steady-state target cleavage rate (min^-1); guide: L1MC piRNA 5'p-UAACUAAAUACUAUGCAAGCUGUAGG; MIWI and MILI are mouse PIWI proteins and EfPiwi is from a freshwater sponge; tags in brackets are library labels; higher = faster piRNA-guided slicing of the target
# Conditions: auxiliary factor: 500 nM mouse GTSF1
# In short: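 Cleave-'n-Seq measured uncleaved targets by sequencing after a transcribed, DNA-blocked target RNA library […] was mixed with 1 nM active affinity-purified piRISC holding one synthetic guide, with or without 500 nM GTSF1 partner protein, at 33 °C in HEPES–potassium acetate buffer for 0–8 or 0–960 min. Counts were normalised to depth and to weakly complementary targets, three trials were pooled, and k3 was capped at 0.0001 min^-1. A burst-and-steady-state fit gave the pre-steady-state cleavage rate.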
# 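Further: 1 nM active piRISC with 0.1 nM target library at 33 °C single turnover.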
row,Sequence,pre-steady-state target cleavage rate
1,UCCUCCUACAGCUUGCUUAGUAAUUAGUUA,0.24 ± 0.015
2,UCCUGCUACUCCUUGCAUAGUAUUUAGUAA,0.188 ± 0.023
3,UCCUGGUAAAGCUUGCAUAGUAUUUAGUUA,0.183 ± 0.017
4,UCCUCCUACACCUUGCAUAGUAAUUAGUUA,0.196 ± 0.031
5,UCCUGGUUCAGCUUGCAUAGUAUUUAGUUA,0.23 ± 0.022
6,UCCUGCUACAGGUUGCUUAGUAUUUAGUUA,0.227 ± 0.012
7,UCCUCCUACAGCUUGCAUUGUAUUUAGUAA,0.182 ± 0.02
8,UCCUGGUACAGCUUGCAUAUUAUUUAGUUA,0.0704 ± 0.01
9,UCCUCCUAUAGCUUGCAUAGUAUUUAGUUA,0.244 ± 0.015
10,UCCUGGAACAGUUGCAUAGUAUUUAGUUA,0.2 ± 0.014
11,UCCUGGUACAGCUUGCAUAGUAUUUAGUCUA,0.0602 ± 0.024
12,UCCUGCUACAGCAUGCAUAGUUUUUAGUUA,0.114 ± 0.019
13,UCCUGGUACAGCUAGCAUAGUAUUUAGUUA,0.259 ± 0.017
14,UCCUGCUAGUGCUUGCAUAGUAUUUAGUUA,0.0937 ± 0.017
15,UCCUGGAUGUCCUUGCAUAGUAUUUAGUAA,0.117 ± 0.019
16,UCCUGCUAGAGCUUGCAUAGUAUAUAGUUA,0.176 ± 0.02
17,UCCUGGAUGUCGAUGCAUAGUAUUUAAGUUA,0.145 ± 0.019
18,UCCUCCUACAGCUUGCAUAGUAUUUAUUUA,0.142 ± 0.019
19,UCCUGCUACAGCUUGCAUACUAUUUAGUUA,0.0775 ± 0.012
20,UCCUCCUACAGGUUGCAUAGUAUUUAGUAA,0.233 ± 0.017

row,Sequence,pre-steady-state target cleavage rate
1,UCCUGGUACAGCUUGUCAUAGUAUUUAGUUA,0.19 ± 0.018
2,UCCUCCUACUGCUUGCUUAGUAUUUAGUUA,0.234 ± 0.015
3,UCCUGGUACAAGCUUGCAUAGUAUUUAGUUA,0.196 ± 0.024
4,UCCUGGAACAGCUUGCAUAGUAUUUGAGUUA,0.209 ± 0.035
5,UCCUGGAUGAGCUUGCAUAGUAUUUAAGUUA,0.153 ± 0.025
6,UCCUGGAUGUCGGUGCAUAGUAUUUAGUUA,0.0897 ± 0.011
7,UCCUCCUACAGCUUGCAUAGUAUUAAGUUA,0.178 ± 0.026
8,UCCUGCUACUGCUUGCAUAGUAUUAAGUUA,0.151 ± 0.02
9,UCCUGGAACUGGUUGCAUAGUAUUUAGUUA,0.202 ± 0.018
10,UCCUGCCUACAGCUUGCAUAGUAUUUAGUUA,0.342 ± 0.022
11,UCCUGGAUGAGCUUGCAUAGUUUUUAGUUA,0.0248 ± 0.0073
12,UCCUGCUACAGCUUGACAUAGUAUUUAGUUA,0.226 ± 0.018
13,UCCUGGAUCAGCUUGCAUAGUAUUGUAGUUA,0.176 ± 0.018
14,UCCUGGAUCAGCUUGCAUAGUUUUUAGUUA,0.0479 ± 0.0086
15,UCCUGCACAGCUUGCAUAGUAUUUAGUUA,0.317 ± 0.018
16,UCCUGCUACAGCUUGCAUAGUAUAUUAGUUA,0.389 ± 0.042
17,UCCUGGAACAGCUUGCAUAGUAUUUAGUGA,0.229 ± 0.027
18,UCCUGGAACAGCUUGCAUGGUAUUUAGUUA,0.283 ± 0.022
19,UCCUGCUACAGCUUGCAUAAUAUUUAGUUA,0.363 ± 0.034
20,UCCUGGAACUGCUAGCAUAGUAUUUAGUUA,0.215 ± 0.015

# Same assay, conditions: auxiliary factor: none (no GTSF1)
row,Sequence,pre-steady-state target cleavage rate
1,UCCUCCUACAGCUUGCUUAGUAAUUAGUUA,0.00424 ± 0.0021
2,UCCUGCUACUCCUUGCAUAGUAUUUAGUAA,0.00412 ± 0.002
3,UCCUGGUAAAGCUUGCAUAGUAUUUAGUUA,0.00996 ± 0.0023
4,UCCUCCUACACCUUGCAUAGUAAUUAGUUA,0.00304 ± 0.0027
5,UCCUGGUUCAGCUUGCAUAGUAUUUAGUUA,0.0108 ± 0.0032
6,UCCUGCUACAGGUUGCUUAGUAUUUAGUUA,0.0118 ± 0.0038
7,UCCUCCUACAGCUUGCAUUGUAUUUAGUAA,0.00398 ± 0.002
8,UCCUGGUACAGCUUGCAUAUUAUUUAGUUA,0.00385 ± 0.0027
9,UCCUCCUAUAGCUUGCAUAGUAUUUAGUUA,0.00658 ± 0.0019
10,UCCUGGAACAGUUGCAUAGUAUUUAGUUA,0.00668 ± 0.0022
11,UCCUGGUACAGCUUGCAUAGUAUUUAGUCUA,0.00783 ± 0.0041
12,UCCUGCUACAGCAUGCAUAGUUUUUAGUUA,0.00396 ± 0.0036
13,UCCUGGUACAGCUAGCAUAGUAUUUAGUUA,0.00964 ± 0.0026
14,UCCUGCUAGUGCUUGCAUAGUAUUUAGUUA,0.00303 ± 0.0022
15,UCCUGGAUGUCCUUGCAUAGUAUUUAGUAA,0.00376 ± 0.0019
16,UCCUGCUAGAGCUUGCAUAGUAUAUAGUUA,0.00268 ± 0.0026
17,UCCUGGAUGUCGAUGCAUAGUAUUUAAGUUA,0.00656 ± 0.0024
18,UCCUCCUACAGCUUGCAUAGUAUUUAUUUA,0.00314 ± 0.0027
19,UCCUGCUACAGCUUGCAUACUAUUUAGUUA,0.0046 ± 0.0019
20,UCCUCCUACAGGUUGCAUAGUAUUUAGUAA,0.00603 ± 0.0015

row,Sequence,pre-steady-state target cleavage rate
1,UCCUGGUACAGCUUGUCAUAGUAUUUAGUUA,0.0068 ± 0.003
2,UCCUCCUACUGCUUGCUUAGUAUUUAGUUA,0.00718 ± 0.0021
3,UCCUGGUACAAGCUUGCAUAGUAUUUAGUUA,0.0121 ± 0.0042
4,UCCUGGAACAGCUUGCAUAGUAUUUGAGUUA,0.00299 ± 0.003
5,UCCUGGAUGAGCUUGCAUAGUAUUUAAGUUA,0.00993 ± 0.0029
6,UCCUGGAUGUCGGUGCAUAGUAUUUAGUUA,0.00862 ± 0.0023
7,UCCUCCUACAGCUUGCAUAGUAUUAAGUUA,0.00415 ± 0.0024
8,UCCUGCUACUGCUUGCAUAGUAUUAAGUUA,0.00322 ± 0.0028
9,UCCUGGAACUGGUUGCAUAGUAUUUAGUUA,0.0046 ± 0.0029
10,UCCUGCCUACAGCUUGCAUAGUAUUUAGUUA,0.0113 ± 0.0037
11,UCCUGGAUGAGCUUGCAUAGUUUUUAGUUA,0.00471 ± 0.0024
12,UCCUGCUACAGCUUGACAUAGUAUUUAGUUA,0.00448 ± 0.0026
13,UCCUGGAUCAGCUUGCAUAGUAUUGUAGUUA,0.00992 ± 0.0032
14,UCCUGGAUCAGCUUGCAUAGUUUUUAGUUA,0.00873 ± 0.0021
15,UCCUGCACAGCUUGCAUAGUAUUUAGUUA,0.00995 ± 0.0028
16,UCCUGCUACAGCUUGCAUAGUAUAUUAGUUA,0.00735 ± 0.0029
17,UCCUGGAACAGCUUGCAUAGUAUUUAGUGA,0.00433 ± 0.0025
18,UCCUGGAACAGCUUGCAUGGUAUUUAGUUA,0.00826 ± 0.0025
19,UCCUGCUACAGCUUGCAUAAUAUUUAGUUA,0.00537 ± 0.0019
20,UCCUGGAACUGCUAGCAUAGUAUUUAGUUA,0.00611 ± 0.0019
